Assay [1] in a line: qHTS assay to identify small molecule agonists of the estrogen related receptor (ERR) signaling pathway from Tox21 library (AID 1224849; calls by dose curve; note: nearly all actives have a fitted effect of over 15% in size). To be noted: ERR reporter cell line, ONE-Glo luciferase, 18 h. Put shortly:
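ERR reporter cell line (NTP) seeded, rested 6 h at 37 C/5% CO2, then pinned with Tox21 compounds in DMSO. After 18 h at 37 C, ONE-Glo luciferase luminescence was read following 30 min at room temperature.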

A short description of assay [2]: qHTS RealTime-Glo MT Cell Viability Assay in HepG2 cells - 24 hour (AID 1224867). Note: nearly all actives have a fitted effect of over 50% in size. The following applies: RealTime-Glo luminescence; series mostly up to 76.8 µM. Put shortly: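 HepG2 suspension premixed with RealTime-Glo reagents is plated at 600 cells per well and left 5 h at 37 C/5% CO2. Compounds in DMSO then go in, and bioluminescence reflecting viable cell number is recorded over 40 h.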
On the technique in general: Quantitative high-throughput screening tests each substance at several concentrations.

Assay [3] in a line: qHTS RealTime-Glo MT Cell Viability Assay in HEK293 cells - 32 hour (AID 1224868). Note: top concentration of the series differs between compounds; nearly all actives have a fitted effect of over 50% in size. To be noted: RealTime-Glo luminescence; series mostly up to 76.8 µM. In outline:
(§1)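 Reads taken at 0, 8, 16, 24, 32 and 40 h from the same wells. HEK293 cells (600/well) carried RealTime-Glo reagents from seeding, with compound added after a 5 h settle at 37 C.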

Assay [4] in a line: A CellTox Green Cytotoxicity Assay to monitor cytotoxicity in HEK293 cells - 0 hour (AID 1224869). Note: nearly all actives have a fitted effect of over 50% in size. The following applies: CellTox Green fluorescence; series mostly up to 76.8 µM. Put shortly:
(§2)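 HEK293 cells premixed with CellTox Green dye were seeded at 600 cells/well and left 5 h at 37 C/5% CO2 before pin transfer of 23 nL compound in DMSO. Fluorescence from dye bound to dead-cell DNA was read during 40 h treatment.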

The nature of assay [5]: qHTS RealTime-Glo MT Cell Viability Assay in HepG2 cells - 40 hour (AID 1224870). Note: nearly all actives have a fitted effect of over 50% in size. The following applies: RealTime-Glo luminescence; series mostly up to 76.8 µM. Put shortly:
(§3)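 Real-time viability: cells seeded at 600 per well together with NanoLuc and cell-permeant prosubstrate, compounds added after 5 h incubation. Luminescence tracked at 0, 8, 16, 24, 32 and 40 h of exposure.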

A short description of assay [6]: A CellTox Green Cytotoxicity Assay to monitor cytotoxicity in HEK293 cells - 40 hour (AID 1224871). Note: nearly all actives have a fitted effect of over 45% in size. Note: potency is the fitted concentration of half-maximal effect. To be noted: CellTox Green fluorescence; series mostly up to 76.8 µM. Put shortly:
as §2

Assay [7] in a line: qHTS RealTime-Glo MT Cell Viability Assay in HEK293 cells - 16 hour (AID 1224872). The following applies: RealTime-Glo luminescence; series mostly up to 76.8 µM. Put shortly: as §1
The nature of assay [8]: qHTS RealTime-Glo MT Cell Viability Assay in HepG2 cells - 8 hour (AID 1224873). Note: nearly all actives have a fitted effect of over 55% in size. To be noted: RealTime-Glo luminescence; series mostly up to 76.8 µM. In outline: as §3
Assay [9] is described as follows: qHTS RealTime-Glo MT Cell Viability Assay in HEK293 cells - 40 hour (AID 1224874). Note: nearly all actives have a fitted effect of over 50% in size. The following applies: RealTime-Glo luminescence; max response: stronger effect = lower value. Put shortly:
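HEK293 cells mixed with RealTime-Glo reagents (NanoLuc plus cell-permeant prosubstrate) at 600 cells/well, preincubated 5 h at 37 C/5% CO2, then given 23 nL compound in DMSO. Nonlytic luminescence from viable cells was read at 0, 8, 16, 24, 32 and 40 h.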

The nature of assay [10]: A CellTox Green Cytotoxicity Assay to monitor cytotoxicity in HEK293 cells - 24 hour (AID 1224875). Note: nearly all actives have a fitted effect of over 45% in size. The following applies: CellTox Green fluorescence; series mostly up to 76.8 µM. Put shortly: as §2

Where “and” joins values, the source holds several entries; their conditions need not be identical. Identical values can stand only once. Records with an inconclusive call do not appear. Where a structure was tested more than once in an assay, its records may differ in their call. Calls of active or inactive are those of the source. Unless noted, calls come from the whole dose curve; as a rule, active = well fitted curve in the direction sought with a large enough effect in the repeat runs; inconclusive = weak or mixed curves; inactive = no such curve, though single readings can be large; an effect the other way counts as inactive or inconclusive.

This note sets out measurements from PubChem BioAssay (Tox21).
% is set by controls: 0 for no effect and ±100 for the full control effect.

Turning to `O=c1[nH]nnc2ccccc12`, the activity change, positive = activation in assay [1] (at 92.4 µM (top of the series)) was 5.04% (inactive) and -0.708% (inactive). The molecule was classed as inactive in assay [2], in assay [4], in assay [5] and in assay [8]. Moreover, the Potency entry in assay [3], in [6], in assay [7] and in assay [10] was “inactive” each time. The max response in assay [9] is 2.18% (inactive) and -25.5% (inactive).

Consider `Fc1ccc(Br)cc1`, for which the activity change, positive = activation in assay [1] (at 92.4 µM (top of the series)) is -0.613% (inactive) and 3.34% (inactive). The molecule was classed as inactive in assay [2], in [4], in [5] and in assay [8]. For the same molecule, the Potency entry in assay [3], in assay [6], in assay [7] and in assay [10] was “inactive” each time. In [9], the max response was 11.6% (inactive) and 0.497% (inactive).

For the molecule `CCCCCCCCCCCCCCCO`, the activity change, positive = activation in assay [1] (at 92.4 µM (top of the series)) is -0.174% (inactive). Also, the molecule was called inactive in assay [2], in [4], in [5] and in [8]. For the same molecule, the Potency entry in assay [3], in assay [6], in assay [7] and in [10] was “inactive” in each case. For the same molecule, the max response in [9] was 0.0156% (inactive).

Take `O=C(O)c1ccccc1C(c1ccc(O)cc1)c1ccc(O)cc1`: the activity change, positive = activation in [1] (at 92.4 µM (top of the series)) is 4.92% (inactive) and 4.34% (inactive). For the same molecule, the molecule was called inactive in [2], in [4], in assay [5] and in assay [8]. Besides, the Potency entry in assay [3], in assay [6], in assay [7] and in assay [10] was “inactive” each time. Besides, the max response in assay [9] was 2.57% (inactive) and 12.8% (inactive).

As to `C[C@H]1C[C@@H]2[C@H]([C@@H](O)C[C@@]3(C)[C@H]2CC[C@]3(O)C(=O)CO)[C@@]2(C)C=CC(=O)C=C12`, the activity change, positive = activation is -3.14% (inactive) in [1] (at 42.5 µM (top of the series)) and -13.3% (inactive) in assay [1] (at 92.4 µM (top of the series)). Also, the molecule was classed as inactive in assay [2], in assay [4], in assay [5] and in [8]. In addition, the Potency result in assay [3], in assay [6], in assay [7] and in assay [10] was “inactive” throughout. Moreover, the max response in [9] is -9.2% (inactive) and -9.81% (inactive).

Turning to `CC(C)CC(=O)CC(C)C`, in assay [1] (at 92.4 µM (top of the series)), the activity change, positive = activation is 0.354% (inactive) and 0.455% (inactive). The result in [2], in assay [4], in assay [5] and in assay [8] was inactive. In addition, the Potency entry in [3], in [6], in assay [7] and in [10] was “inactive” throughout. The max response in assay [9] was 3.78% (inactive) and -11.6% (inactive).

With `CC(C)(N)CO`, in assay [1] (at 92.4 µM (top of the series)), the activity change, positive = activation is 3.88% (inactive) and 1.99% (inactive). Further, the molecule was called inactive in assay [2], in [4], in assay [5] and in assay [8]. The Potency entry in [3], in assay [6], in [7] and in [10] was “inactive” throughout. The max response in assay [9] was 5.94% (inactive) and 1.04% (inactive).

Regarding `OCCOCCOCCO`, the activity change, positive = activation in [1] (at 92.4 µM (top of the series)) is -2.92% (inactive) and 6.58% (inactive). In addition, the result in assay [2], in assay [4], in [5] and in assay [8] was inactive. In addition, the Potency entry in assay [3], in assay [6], in assay [7] and in [10] was “inactive” each time. Also, the max response in assay [9] is -0.565% (inactive) and 3.8% (inactive).

Regarding `CCCCC(CC)COC(=O)C(C#N)=C(c1ccccc1)c1ccccc1` (stereo not drawn), the activity change, positive = activation in assay [1] (at 42.5 µM (top of the series)) is -38.1% (inactive); in [1] (at 92.4 µM (top of the series)), -32.9% (inactive). For the same molecule, the molecule was classed as inactive in assay [2], in assay [4], in assay [5] and in assay [8]. Also, the Potency entry in assay [3], in assay [6], in [7] and in [10] was “inactive” in each case. Moreover, the max response in assay [9] was -27.4% (inactive).

For the molecule `O=C(O)CCCC[C@@H]1SC[C@@H]2NC(=O)N[C@@H]21`, the results for the activity change, positive = activation in assay [1] (at 42.5 µM (top of the series)) and in [1] (at 92.4 µM (top of the series)) were 7.51% (inactive) and 9.85% (inactive), respectively. For the same molecule, the call in assay [2], in [4], in assay [5] and in assay [8] was inactive. For the same molecule, the Potency result in assay [3], in [6], in assay [7] and in assay [10] was “inactive” in each case. In addition, the max response in [9] was 6.98% (inactive) and 0.709% (inactive).

Consider `Cc1cccnc1`, for which the activity change, positive = activation in [1] (at 92.4 µM (top of the series)) is 2.78% (inactive) and 3.63% (inactive). Besides, the result in [2], in assay [4], in assay [5] and in assay [8] was inactive. Also, the Potency result in [3], in [6], in assay [7] and in assay [10] was “inactive” in each case. Further, the max response in assay [9] was -5.56% (inactive) and 0.742% (inactive).

Turning to `Nc1cc([N+](=O)[O-])ccc1O`, in [1] (at 92.4 µM (top of the series)), the activity change, positive = activation is -4.29% (inactive) and 0.807% (inactive). Further, the call in [2], in [4], in assay [5] and in assay [8] was inactive. In addition, the Potency result in assay [3], in assay [6], in assay [7] and in [10] was “inactive” throughout. In addition, in [9], the max response is -21.5% (inactive) and -15.3% (inactive).

In the case of `CC[C@H](C)C(=O)O[C@H]1C[C@@H](C)C=C2C=C[C@H](C)[C@H](CC[C@@H]3C[C@@H](O)CC(=O)O3)[C@H]21`, the activity change, positive = activation in assay [1] (at 42.5 µM (top of the series)) is 14.3% (active); in [1] (at 92.4 µM (top of the series)), -46.9% (active) and 27.5% (active). Moreover, the outcome in assay [2], in [4], in [5] and in [8] was inactive. Moreover, the Potency result in assay [3], in [6], in [7] and in assay [10] was “inactive” in each case. Moreover, in assay [9], the max response is -8.74% (inactive) and -19.2% (inactive).

`COS(C)(=O)=O`: the activity change, positive = activation in assay [1] (at 92.4 µM (top of the series)) is 1.76% (inactive) and -2.76% (inactive). Moreover, the molecule was called inactive in [2], in [4], in [5] and in [8]. Moreover, the Potency entry in assay [3], in [6], in [7] and in assay [10] was “inactive” in each case. The max response in [9] is 0.0927% (inactive) and -3.51% (inactive).

Consider `CN(C)CCOCCN(C)C`, for which, in [1] (at 92.4 µM (top of the series)), the activity change, positive = activation is -5.24% (inactive) and -0.172% (inactive). Further, the outcome in [2], in assay [4], in [5] and in [8] was inactive. In addition, the Potency entry in assay [3] and in assay [7] was “inactive” throughout. Further, the Potency result in assay [6] was “inactive and 43.6 µM (active)”. In assay [9], the max response was 0.168% (inactive) and 5.1% (inactive).

Consider `CCc1cccc(C)c1N`, for which the activity change, positive = activation in assay [1] (at 92.4 µM (top of the series)) was -1.49% (inactive). Besides, the result in assay [2], in [4], in assay [5] and in assay [8] was inactive. Moreover, the Potency result in [3], in assay [6], in [7] and in assay [10] was “inactive” throughout. Also, the max response in assay [9] is 1.23% (inactive) and 1.97% (inactive).

For the molecule `Cc1cccc(O)c1`, in assay [1] (at 92.4 µM (top of the series)), the activity change, positive = activation is 8.59% (inactive) and 2.31% (inactive). Further, the result in [2], in assay [4], in [5] and in assay [8] was inactive. For the same molecule, the Potency entry in [3], in assay [6], in assay [7] and in assay [10] was “inactive” each time. For the same molecule, in [9], the max response is 3.75% (inactive) and 3.48% (inactive).
